Screening data: PubChem BioAssay, National Center for Advancing Translational Sciences (NCATS)
An excerpt weighted towards active compounds, which were near 2.3% of everything screened.
Nrf2 activator: qHTS of Nrf2 Activators. Potency, µM (top dose mostly 46.1 µM), hits mostly activators. AREc32 ARE-luciferase reporter (MCF7-derived line), luminescence, 24 h. hit rate 0.31% among 410,000; note: nearly all actives have a fitted effect of over 65% in size
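Reporter line AREc32 (ARE-Fluc), seeded overnight in OPTI-MEM with 5% FBS; compound pin-transferred, 24 hr at 37 deg C, 5% CO2; luminescent read-out.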
Glioma ERSR ind: qHTS for Inducers of the Endoplasmic Reticulum Stress Response (ERSR) in Human Glioma: qHTS; U87-MG GRP78 promoter luciferase reporter, 16 h; AID 602332, 2012; Potency, µM, actives largely listed as activators; hit rate 0.02% among 420,000; note: series mostly up to about 76 µM; nearly all actives have a fitted effect of over 35% in size
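ERSR induction read as luciferase luminescence (Bright-Glo, 10 min at room temperature) in stably transfected human U87-MG glioma cells exposed to compounds for 16 h, using GRP78 as sensor.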
Mito fusion act: qHTS Assay for Small Molecule Inhibitors of Mitochondrial Division or Activators of Mitochondrial Fusion. hit rate 0.23% among 320,000. S. cerevisiae fusion-defective mutant growth rescue, CellTiterGlo 48 h. Potency, µM (series often up to 46.1 µM), actives largely listed as activators; note: nearly all actives have a fitted effect of over 45% in size
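Yeast fusion mutant, YPEG (non-fermentable carbon), compound, 48 h at 37C non-permissive; CellTiterGlo added, 10 min RT, luminescence read. Rescued growth = division inhibition.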
miR-21 reporter: qHTS Assay for Modulators of miRNAs and/orActivators of miR-21; Potency, µM (series often up to 38.3 µM), most hits filed as activators; 340,000 tested, under 10 active; HeLa miR-21 FLuc reporter, luciferase, 48 h; AID 2288, 2010;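 note: miR-21 action dims this reporter so a rising signal means less miR-21 action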
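HeLa cells stably expressing CMV-driven firefly luciferase with a downstream miR-21 binding sequence, endogenously expressing miR-21, were treated with titrations (up to about 40uM final) for 48 hours at 37 degree Celsius. Luciferase luminescence was read after lysis.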
A549 tox-1: Nrf2 qHTS screen for inhibitors: counterscreen for cytotoxicity. hit rate 0.16% among 390,000. A549 ARE-Fluc cells, CellTiter-Fluor viability, 18-24 h. Potency, µM (top dose mostly 46 µM), usual class: inhibitors
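A549 ARE_Fluc cells in 5% FBS OPTI-MEM were exposed to compounds in concentration-response for 18-24 h at 37 deg C. Viability was read by CellTiter-Fluor fluorescence (Ex 405/Em 525) after 30 min, before the luciferase read.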
Nrf2 inh: Nrf2 qHTS screen for inhibitors | A549 ARE-Fluc reporter, luciferase luminescence, 18-24 h | Potency, µM (titrated, usually from 46 µM), usual class: inhibitors | hit rate 2.1% among 360,000 | AID 504444, 2011; note: nearly all actives have a fitted effect of over 60% in size
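Nrf2 function is reported as luminescence of an ARE-controlled luciferase in A549 cells. Compounds were tested at several concentrations, and a CellTiter-Fluor read on the same wells flagged cytotoxicity.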
FLuc counter 3: Nrf2 qHTS screen for inhibitors: Purified Fluc Biochemical Counterscreen for Hit Validation; shares compounds with Nrf2 inh; purified firefly luciferase, luminescence inhibition; Potency, µM (series often up to 57.5 µM), most hits filed as inhibitors; hit rate 4% among 1,400; AID 720522, 2013; note: nearly all actives have a fitted effect of over 65% in size
Target sequence (P08659 whole entry, looked up): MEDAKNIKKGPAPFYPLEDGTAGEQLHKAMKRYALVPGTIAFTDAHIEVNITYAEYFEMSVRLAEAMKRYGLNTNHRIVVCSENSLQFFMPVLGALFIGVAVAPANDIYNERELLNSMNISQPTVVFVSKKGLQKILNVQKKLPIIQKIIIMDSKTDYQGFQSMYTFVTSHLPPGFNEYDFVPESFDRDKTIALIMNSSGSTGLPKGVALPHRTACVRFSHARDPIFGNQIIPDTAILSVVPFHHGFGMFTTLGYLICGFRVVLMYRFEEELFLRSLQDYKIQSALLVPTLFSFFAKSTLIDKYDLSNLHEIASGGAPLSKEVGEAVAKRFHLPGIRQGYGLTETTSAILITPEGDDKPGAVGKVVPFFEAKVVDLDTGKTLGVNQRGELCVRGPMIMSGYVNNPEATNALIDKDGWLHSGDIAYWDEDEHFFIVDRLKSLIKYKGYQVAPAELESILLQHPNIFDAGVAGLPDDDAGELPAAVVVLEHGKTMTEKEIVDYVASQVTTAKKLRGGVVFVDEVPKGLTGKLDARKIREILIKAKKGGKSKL
A549 tox-2: Nrf2 qHTS screen for inhibitors: A549 ARE-Fluc Cytotoxicity Counterscreen for Hit Validation; shares compounds with Nrf2 inh; A549 ARE-Fluc cells, cytotoxicity counterscreen; Potency, µM (top dose mostly 46.1 µM), actives largely listed as inhibitors; hit rate 2% among 1,400;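 note: cells exposed to compounds for 18 to 24 hours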
ARE-Fluc inh: Nrf2 qHTS screen for inhibitors: Nrf2 A549 ARE-Fluc Confirmation Assay for Hit Validation. shares compounds with Nrf2 inh. A549 ARE-firefly luciferase reporter, luminescence. Potency, µM (series often up to 46.1 µM), hits mostly inhibitors. hit rate 74% among 1,400. AID 720524, 2013; note: nearly all actives have a fitted effect of over 65% in size
Of the large screens only hits and unclear results are named; the others gave an inactive call (follow-up assays come after a bar, where shown). Calls come from the whole dose curve; as a rule, active = well fitted curve in the direction sought with a large enough effect; inconclusive = small, poorly fitted or top-dose-only effect, or another doubt; inactive = no such curve, though single readings can be large; an effect the other way counts as inactive or inconclusive.

c1ccc(-n2ncc3c(NCc4ccco4)ncnc32)cc1	Nrf2 inh inconclusive
O=C(Nc1ccc(Oc2cccnc2)nc1)c1ccc(C(F)(F)F)cc1	Nrf2 inh 5.8µM | FLuc counter 3 inconclusive | A549 tox-2 inactive | ARE-Fluc inh 4.6µM
Cc1ccc(OCC(=O)NCCCNC(=O)c2cccnc2)cc1	Nrf2 inh 1.8µM | FLuc counter 3 inactive | A549 tox-2 inactive | ARE-Fluc inh inactive
NC(=O)c1ccc(NC(=O)C#Cc2ccccc2)cc1	Nrf2 activator inconclusive, Glioma ERSR ind inconclusive, Nrf2 inh 4.6µM | FLuc counter 3 inconclusive | A549 tox-2 inconclusive | ARE-Fluc inh 5.8µM
O=C(N/N=C/c1ccc(N2CCOCC2)o1)c1cccc([N+](=O)[O-])c1	none
C1=C/C(=C2/C=Cc3ccccc32)c2ccccc2N1	none (no result: Nrf2 activator, Mito fusion act, miR-21 reporter, A549 tox-1, Nrf2 inh) | FLuc counter 3 inactive | A549 tox-2 inconclusive | ARE-Fluc inh 6.5µM
O=C(c1ccc(S(=O)(=O)Cc2ccccc2F)c([N+](=O)[O-])c1)N1CCCCCC1	Nrf2 activator inconclusive, A549 tox-1 inconclusive, Nrf2 inh inconclusive
CCN(C(=O)c1ccc(C(C)(C)C)cc1)c1nnc(Cn2nnc3ccccc32)s1	A549 tox-1 inconclusive, Nrf2 inh 5.8µM | FLuc counter 3 inactive | A549 tox-2 inactive | ARE-Fluc inh 6.5µM
CCOC(=O)C1(CCOC)CCN(Cc2ccccc2-c2ccco2)CC1	none
CC(=O)OCC(=O)Nc1ccc([N+](=O)[O-])cc1Cl	none
CCOc1ccc(NC(=O)Cn2c(=O)n(Cc3ccco3)c(=O)c3oc4ccccc4c32)cc1	none (no result: Mito fusion act)
CCOc1ccc(-c2cc(CCCC(=O)NCCc3ccc(Cl)cc3)no2)cc1	none (no result: Mito fusion act)
COc1cc(/C=C2\COC/C(=C\c3cc(OC)c(OC)c(OC)c3)C2=O)cc(OC)c1OC	miR-21 reporter inconclusive, Nrf2 inh 5.8µM | FLuc counter 3 inactive | A549 tox-2 inactive | ARE-Fluc inh 0.12µM
Cc1noc(C(=O)Nc2ccc(F)cc2F)c1Cl	Nrf2 inh inconclusive
NC(=O)c1c(-c2ccc(Cl)cc2Cl)csc1NC(=O)Cc1ccccc1	Nrf2 inh 2.6µM | FLuc counter 3 inactive | A549 tox-2 inactive | ARE-Fluc inh 5.2µM
COc1cc(OC)cc(C(=O)NNC(=O)c2ccccn2)c1	Nrf2 activator inconclusive, A549 tox-1 inconclusive, Nrf2 inh 8.2µM | FLuc counter 3 inactive | A549 tox-2 inactive | ARE-Fluc inh 7.3µM
O=C(CSc1c2c(nc3ccc(Cl)cc13)CCCC2)N1CCN(c2ccc(Cl)cc2)CC1	A549 tox-1 inconclusive, Nrf2 inh 2.9µM (no result: Mito fusion act) | FLuc counter 3 inactive | A549 tox-2 inconclusive | ARE-Fluc inh 21µM
COc1ccc(Nc2nnc(SC(C(=O)Nc3cc(C)ccc3C)c3ccccc3)s2)cc1 (configuration not stated)	Nrf2 inh 8.2µM | FLuc counter 3 inactive | A549 tox-2 inactive | ARE-Fluc inh inactive
Cc1ccc(C(=O)NCc2ccco2)cc1S(=O)(=O)N1CCCCC1	none
